From PubChem BioAssay (NCI)
About 79,000 compounds went through this panel and 15% of them were active in at least one assay; those are over-represented in the sample as a whole. Unmarked numbers belong to inactive results. Activity calls are given as the source filed them. No stated cut-off is given here; in the data, active means growth inhibition above about 70%; inactive means the rest.

Key:
[1] = NCI Yeast Anticancer Drug Screen. Data for the rad50 strain (AID 155);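 further: 0% = growth of vehicle-only cultures of the same strain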; conditions: S. cerevisiae rad50 strain growth inhibition, active compounds read high
Method in brief: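 DNA repair mutant yeast, compound exposure, growth read-out; inhibition is taken relative to vehicle.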

[2] = NCI Yeast Anticancer Drug Screen. Data for the mec2-1 strain (AID 157); conditions: S. cerevisiae mec2-1 strain, active compounds read high
Method in brief: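 Using mec2-1 yeast: add compound, measure growth, express inhibition versus vehicle-treated cultures.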

[3] = NCI Yeast Anticancer Drug Screen. Data for the sgs1 mgt1 strain (AID 161);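 further: 0% = growth of cultures given vehicle only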; conditions: S. cerevisiae sgs1 mgt1 strain, active compounds read high
Method in brief: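 This yeast growth screen uses a strain with defined DNA-repair lesions; compound-treated growth is compared with vehicle-treated growth.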

[4] = NCI Yeast Anticancer Drug Screen. Data for the cln2 rad14 strain (AID 165);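 further: 0% = growth equal to vehicle treated cultures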; conditions: S. cerevisiae cln2 rad14 strain, active compounds read high
Method in brief: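 Yeast strain cln2 rad14, bearing defects in cell cycle control and DNA repair, serves as the test system; values reflect growth inhibition compared with vehicle.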

[5] = NCI Yeast Anticancer Drug Screen. Data for the bub3 strain (AID 167); conditions: S. cerevisiae bub3 mutant strain, active compounds read high
Method in brief: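 In this screen, a yeast mutant lacking normal mitotic checkpoint function is challenged with compound. Relative growth versus vehicle gives the inhibition value.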

[6] = NCI Yeast Anticancer Drug Screen. Data for the mlh1 rad18 strain (AID 175); conditions: S. cerevisiae mlh1 rad18 strain growth inhibition, active compounds read high
Method in brief: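 Steps: expose repair-defective yeast to compound; measure growth; express inhibition against vehicle-treated controls.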

[7] = at 5.0 µM (retest, dose inferred, filed as 0.5)
[8] = at 50.0 µM (retest, dose inferred, filed as 5.0)

| Compound | growth inhibition [1, 7] | growth inhibition [1, 8] | growth inhibition ([1]; at 50.0 µM) | growth inhibition [2, 7] | growth inhibition [2, 8] | growth inhibition ([2]; at 50.0 µM) | growth inhibition [3, 7] | growth inhibition [3, 8] | growth inhibition ([3]; at 50.0 µM) | growth inhibition [4, 7] | growth inhibition [4, 8] | growth inhibition ([4]; at 50.0 µM) | growth inhibition [5, 7] | growth inhibition [5, 8] | growth inhibition ([5]; at 50.0 µM) | growth inhibition [6, 7] | growth inhibition [6, 8] | growth inhibition ([6]; at 50.0 µM) |
| --- | --- | --- | --- | --- | --- | --- | --- | --- | --- | --- | --- | --- | --- | --- | --- | --- | --- | --- |
| CC1CC(c2ccccc2)(c2ccccc2)C(=O)C(C)N1C (centres undefined) | -1% | 22% | 13.6% | -2% | -5% | 29.9% | 0% | -19% | 14.2% | -1% | -2% | 28% | -4% | 10% | 72% (active) | -3% | 7% | 25.9% |
| CCCCCCCCCCCCNC(=O)c1cc[n+](Cc2ccc(Cl)c(Cl)c2)cc1 | 99% (active) | 98% (active) | 99.3% (active) | 100% (active) | 97% (active) | 99.2% (active) | 100% (active) | 98% (active) | 99.1% (active) | 88% (active) | 98% (active) | 97.8% (active) | 98% (active) | 98% (active) | 98.8% (active) | 99% (active) | 99% (active) | 99% (active) |
| O=C(Sc1ccccc1)C1OC12CCCCC2 (centres undefined) | -160% | -116% | 50.5% | -48% | -44% | 31.2% | -68% | -47% | 63.8% | -62% | -75% | -8.05% | -65% | -57% | 8.8% | -122% | -90% | 50.1% |
| FC(F)(F)c1nc2cc(SSc3cc4nc(C(F)(F)F)[nH]c4cc3Cl)c(Cl)cc2[nH]1 | 1% | 51% | 97.5% (active) | -1% | 85% (active) | 93.2% (active) | 0% | 87% (active) | 95% (active) | -6% | 91% (active) | 65.8% | -18% | 61% | 97% (active) | -12% | 97% (active) | 97.7% (active) |
| COc1ccc2c(c1)N=C(N)n1c(nc3ccccc31)S2 | -1% | 51% | 60.6% | -6% | 42% | 54.6% | -10% | 83% (active) | 74.3% (active) | -33% | 34% | 36.1% | -37% | 36% | 69.7% | -14% | 57% | 56.8% |
| COc1cccc2c1[n+]([O-])c1cccc(O)c1[n+]2[O-] | 98% (active) | 99% (active) | 91.4% (active) | 99% (active) | 100% (active) | 90.4% (active) | 100% (active) | 100% (active) | 87.5% (active) | 93% (active) | 99% (active) | 88.4% (active) | 99% (active) | 100% (active) | 84.2% (active) | 97% (active) | 99% (active) | 91.7% (active) |
| O=C(c1ccccc1)c1c(CO[N+](=O)[O-])n([O-])c2ccccc2[n+]1=O | 20% | 97% (active) | 98.5% (active) | 14% | 99% (active) | 99% (active) | 10% | 98% (active) | 98.3% (active) | 10% | 96% (active) | 99.2% (active) | -5% | 98% (active) | 97.7% (active) | 48% | 99% (active) | 98.8% (active) |
| O=c1oc2ccccc2c(O)c1/C=N/C(=S)NCc1ccccc1 | -28% | -15% | 83.8% (active) | -11% | -18% | 85.8% (active) | -19% | -19% | 87.3% (active) | -19% | 10% | 76.2% (active) | -19% | 2% | 78.3% (active) | -36% | -12% | -42.5% |
| Oc1ccc2c(c1O)/C(=C/C=NCC1(O)OCC(O)C(O)C1O)C=N2 (centres undefined) | 2% | -7% | 67.3% | 5% | -7% | 67.4% | 4% | 1% | 88.4% (active) | 0% | -9% | 83.5% (active) | 2% | -3% | 48.3% | 2% | -2% | 77% (active) |
| O=C(O)COc1cc(Br)cc(Br)c1-c1ccccc1 | 2% | 36% | 65.2% | 14% | 70% (active) | 59.5% | -10% | 39% | 71.2% (active) | 2% | 56% | 65% | -3% | 46% | 29.8% | 22% | 78% (active) | 67.7% |
| O=C1CSC(=S)N1c1ccc(F)cc1F | 8% | 86% (active) | 89.8% (active) | -2% | 82% (active) | 22.6% | 10% | 78% (active) | 65.2% | -3% | 16% | -9% | -3% | 84% (active) | 83.8% (active) | 3% | 89% (active) | 70.2% (active) |
| CS(=O)(=O)c1ccc(C[N+]23CN4CN(CN(C4)C2)C3)cc1 | -9% | -2% | -8.25% | 0% | 13% | 14.7% | -20% | -5% | -0.8% | -8% | -4% | 43.4% | -4% | 6% | -4.75% | -9% | -4% | 1.85% |
| Cc1ccc(O)cc1CCCCO | 2% | -4% | -7.45% | 0% | -1% | -2.1% | -1% | -2% | -3.55% | -2% | 7% | 74.6% (active) | -11% | 0% | -5.95% | 0% | -2% | -3.45% |
| Nc1ncnc2nc(-c3ccc(C[P+](c4ccccc4)(c4ccccc4)c4ccccc4)cc3)[nH]c12 | -6% | 77% (active) | 72% (active) | 11% | 43% | 66.2% | 0% | 78% (active) | 73.8% (active) | -10% | 61% | 62.6% | 11% | 61% | 54.8% | -6% | 83% (active) | 69.8% |
| CCOC(=O)/N=C(\N)SCc1ccccc1 | 21% | 3% | 10.9% | -4% | -6% | 1.05% | 13% | -8% | -12.8% | -7% | -8% | -6.25% | 0% | -7% | 49.5% | -3% | -2% | -5.95% |
| C=CCOC(=O)CCC(=O)N(CC)CC | 4% | -10% | -8.95% | -1% | 1% | -12.7% | -6% | -11% | -25.1% | -7% | 0% | 72.5% (active) | -2% | 1% | -7.35% | -2% | -10% | -2.3% |
| CCCCCCCCCCOC(=O)Nc1ccc(C)c(NC(=O)OCCCCCCCCCC)c1 | 0% | 1% | 27.4% | 1% | -3% | 13.4% | 3% | -13% | 16.8% | 2% | -13% | 23.1% | 0% | -1% | 55.2% | -1% | -3% | 24.6% |
| O=C(O)/C(=C/c1ccc(Cl)cc1)c1ccccc1 | -5% | 23% | 4.7% | -7% | 23% | 44.5% | -3% | 27% | 10.6% | -10% | 39% | 90.7% (active) | -8% | 17% | 9.95% | -5% | 45% | 39.6% |
